C diff HTS: inhibitors of Clostridium difficile growth; Clostridium difficile clinical isolate growth, OD600, 24 h; hits give low values; 0.25% of 86,000 active; growth activity, negative = inhibition, % at 16 µg/mL (by protocol);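 active = mean growth activity at or below -80% and every replicate also at or below -80%; inconclusive = mean at or below -80% but some replicate above -80%; inactive = mean growth activity above -80%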;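 also: 0% = DMSO wells and -100% = levofloxacin 16 µg/mL wells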
T cruzi growth-1: T. cruzi proliferation inhibition. AID 624255. inhibition, % at 8.34 µM. T. cruzi beta-gal in NIH3T3, GalScreen luminescence, 90 h. 5.9% of 77,000 active;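 active = mean inhibition above about 93%, with at least 55% of replicates each passing it, limit read from the data, passing the limit was not always enough; inconclusive = only one of those two conditions holds; inactive = neither condition holds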
T cruzi growth-2: inhibitors of T. cruzi proliferation. T. cruzi beta-gal in NIH3T3, GalScreen luminescence, 90 h. 72% of 5,600 active. AID 651739. inhibition, % at 8.35 µM. shares compounds with T cruzi growth-1;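 active = mean replicate inhibition above about 95% and at least 55% of replicates individually reaching it, limit read from the data; inconclusive = only one of the two criteria is met; inactive = neither criterion is met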
T cruzi growth-3: Trypanosoma cruzi proliferation inhibition; shares compounds with T cruzi growth-1; T. cruzi beta-gal in NIH3T3, GalScreen luminescence, 90 h; inhibition, % at 2.09 µM; 21% of 5,600 active; AID 651740;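 active = mean inhibition above about 95%, with at least 55% of replicates also reaching it, limit read from the data; inconclusive = meets just one of the two conditions; inactive = meets neither condition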;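 also: plate controls were neutral control median for no effect and positive control median for full effect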
3T3 cytotox: NIH/3T3 (mouse) viability loss; shares compounds with T cruzi growth-1; 14% of 5,600 active; cytotoxicity (signal decrease), % at 8.35 µM; NIH/3T3 viability, CellTiter-Glo ATP luminescence, 90 h;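 active = mean signal decrease across replicates above about 35% based on untreated-well scatter, with enough replicates individually passing, limit read from the data; inconclusive = no rule stated though some were filed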;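 also: 0% = median of neutral control wells and 100% = median of positive control wells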
3T3 cytotox 2: cytotoxicity in mouse NIH/3T3 fibroblasts | NIH/3T3 viability, CellTiter-Glo ATP luminescence, 90 h | 56% of 5,600 active | shares compounds with T cruzi growth-1 | AID 651744 | inhibition, % at 24.9 µM;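 active = mean loss of cell viability signal at or above a set limit, and enough replicates individually reaching it; inconclusive = meets only the mean limit or only the replicate share; inactive = meets neither condition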;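 also: 0% = median of neutral control wells and 100% = median of positive control wells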
* marks the source's active call; other numbers are inactive results; ? = inconclusive; . = not tested or not shown; + = active, no number. The full list was thinned out, with hits kept by preference.

SMILES | C diff HTS | T cruzi growth-1 | T cruzi growth-2 | T cruzi growth-3 | 3T3 cytotox | 3T3 cytotox 2
COc1cccc(S(=O)(=O)N(C)C[C@@H]2Oc3ncc(C#Cc4cccc(F)c4)cc3C(=O)N([C@H](C)CO)C[C@@H]2C)c1 | -1 | 110* | 102* | 57 | 29 | 33*
C[C@@H]1CCCCO[C@H](CN(C)C(=O)Nc2ccc(C(F)(F)F)cc2)[C@H](C)CN([C@@H](C)CO)C(=O)c2cc(NS(=O)(=O)c3ccccc3)ccc2O1 | 5 | 77 | . | . | . | .
CCCC(=O)Nc1ccc2c(c1)OC[C@H](C)N(C(=O)c1cccnc1)C[C@@H](C)[C@@H](OC)CN(C)C2=O | . | 13 | . | . | . | .
C[C@@H]1CN([C@@H](C)CO)C(=O)c2cc(NC(=O)C3CCCCC3)ccc2O[C@@H](C)CCCCO[C@@H]1CN(C)S(=O)(=O)c1ccc(Cl)cc1 | 0 | ? | 105* | 51 | -22 | 17
C[C@@H]1CCCCO[C@@H](CN(C)CC2CCCCC2)[C@@H](C)CN([C@H](C)CO)C(=O)c2cc(NC(=O)CCC(F)(F)F)ccc2O1 | 5 | 13 | . | . | . | .
C[C@H]1CN([C@@H](C)CO)S(=O)(=O)c2ccc(C#CC3CC3)cc2O[C@@H]1CN(C)C(=O)Nc1cc(F)ccc1F | . | 111* | 108* | 79 | 39* | 36*
Cc1ccc(-c2ccc([C@H]3[C@@H](CO)N4CCCCN(C(=O)Nc5ccccc5)C[C@H]34)cc2)cc1 | 0 | 57 | . | . | . | .
CC(C)NC(=O)N(C)C[C@@H]1Oc2ccc(NS(=O)(=O)c3ccc(F)cc3)cc2CC(=O)N([C@@H](C)CO)C[C@H]1C | -4 | 101 | . | . | . | .
Cc1ccc(S(=O)(=O)Nc2ccc3c(c2)C(=O)N([C@H](C)CO)C[C@H](C)[C@H](CN(C)C(=O)Nc2cccc4ccccc24)OCCCC[C@@H](C)O3)cc1 | -4 | 62 | . | . | . | .
C[C@H](O)C#Cc1cnc2c(c1)C(=O)N([C@@H](C)CO)C[C@@H](C)[C@H](CN(C)Cc1cccc(F)c1)O2 | -1 | 25 | . | . | . | .
CCNC(=O)[C@H]1[C@H](CO)[C@H]2Cn3c(ccc(-c4ccccc4)c3=O)[C@H]2N1Cc1ccccc1 | -1 | 52 | . | . | . | .
C[C@H](CO)N1C[C@H](C)[C@H](CN(C)C(=O)Nc2ccc(C(F)(F)F)cc2)Oc2cc(-c3ccncc3)ccc2S1(=O)=O | 11 | 74 | . | . | . | .
COc1ccc(NC(=O)N2CCCCN3[C@H](C2)[C@H](c2ccc(C#CCC(C)C)cc2)[C@@H]3CO)cc1 | 3 | 118* | 92 | 61 | 14 | 100*
COCC(=O)Nc1ccc2c(c1)C(=O)N(C)[C@H]1CC[C@@H](CC(=O)Nc3cn(C)nc3C)O[C@H]1CO2 | 1 | 44 | . | . | . | .
Cc1noc(C)c1S(=O)(=O)N(C)C[C@H]1OCCCC[C@@H](C)Oc2ccc(NS(=O)(=O)c3ccc(F)cc3)cc2C(=O)N([C@@H](C)CO)C[C@H]1C | -16 | 97* | 103* | 81 | -16 | 8
O=C(NC[C@H]1CC[C@H]2[C@H](CN2S(=O)(=O)c2ccccc2[N+](=O)[O-])O1)Nc1ccccc1 | -2 | . | . | . | . | .
C[C@@H]1CN([C@@H](C)CO)C(=O)c2cc(NC(=O)CCC(F)(F)F)ccc2O[C@H]1CN(C)Cc1ccc(C(=O)O)cc1 | -1 | 29 | . | . | . | .
CC=Cc1ccc2n(c1=O)C[C@@H]1[C@@H](CO)[C@H](C(=O)NCCC)[C@H]2N1CC1CCOCC1 (mixture of isomers) | -1 | 19 | . | . | . | .
CC(C)C#Cc1ccc2c(c1)O[C@@H](CN(C)C(=O)Nc1ccccc1)[C@H](C)CN([C@@H](C)CO)S2(=O)=O | -7 | . | . | . | . | .
O=C(Nc1ccc(C(F)(F)F)cc1)Nc1ccc2c(c1)[C@@H]1C[C@@H](CC(=O)N3CCc4ccccc4C3)O[C@@H](CO)[C@@H]1O2 | 11 | 77 | . | . | . | .
C[C@@H]1CCCCO[C@H](CN(C)C(=O)Nc2ccc(F)cc2)[C@H](C)CN([C@@H](C)CO)C(=O)c2cc(NC(=O)c3ccccc3)ccc2O1 | 1 | 86 | . | . | . | .
COc1ccc(CNC(=O)C[C@@H]2C[C@@H]3c4cc(NC(=O)CN(C)C)ccc4O[C@@H]3[C@H](CO)O2)cc1 | -1 | -50 | . | . | . | .
CCC(=O)Nc1ccc2c(c1)C(=O)N(C)C[C@H](OC)[C@@H](C)CN(Cc1cncnc1)[C@H](C)CO2 | . | -21 | . | . | . | .
COc1ccc(NC(=O)Nc2ccc3c(c2)C(=O)N([C@H](C)CO)C[C@@H](C)[C@@H](CN(C)Cc2ccccc2)OCCCC[C@@H](C)O3)cc1 | -6 | 103* | 111* | 83 | 8 | 53*
COc1ccc(CN(C)C[C@H]2OCCCC[C@@H](C)Oc3ccc(NS(=O)(=O)c4ccc(F)cc4)cc3C(=O)N([C@H](C)CO)C[C@@H]2C)cc1 | 0 | 3 | . | . | . | .
SMILES | C diff HTS | T cruzi growth-1 | T cruzi growth-2 | T cruzi growth-3 | 3T3 cytotox | 3T3 cytotox 2
C[C@@H]1CCCCO[C@@H](CN(C)C(=O)CCCN(C)C)[C@H](C)CN([C@@H](C)CO)C(=O)c2cc(NC(=O)CCC(F)(F)F)ccc2O1 | -5 | 30 | . | . | . | .
CCCC(=O)Nc1ccc2c(c1)OC[C@H](C)N(CCC)C[C@H](C)[C@@H](OC)CN(C)C2=O | -2 | 10 | . | . | . | .
COCC#Cc1ccc([C@@H]2[C@H](CO)N3CCCCN(Cc4cccnc4)C[C@@H]23)cc1 | 0 | 10 | . | . | . | .
Cc1cccc(-c2ccc([C@@H]3[C@@H](CO)N4CCCCN(S(=O)(=O)c5cccc(C)c5)C[C@H]34)cc2)c1 | -7 | 90 | . | . | . | .
C[C@H](CO)N1C[C@H](C)[C@H](CN(C)C(=O)Nc2ccc(F)cc2)OCCCC[C@H](C)Oc2ccc(NC(=O)NC3CCCCC3)cc2C1=O | -3 | 102* | 106* | 71 | 12 | 11
N#Cc1ccc(-c2ccc3c(c2)[C@@H]2[C@@H](CCN2C(=O)c2ccccc2F)[C@@H](CO)N3)cc1 | -2 | 102* | 103* | 82 | 21 | 50*
OC[C@H]1[C@@H](c2ccc(C#CC3(O)CCCC3)cc2)[C@@H]2CN(Cc3cccnc3)CCCCN12 | -5 | 114* | 73 | 3 | 4 | ?
C[C@@H]1CCCCO[C@@H](CN(C)S(=O)(=O)c2ccc(Cl)cc2)[C@@H](C)CN([C@@H](C)CO)C(=O)c2cc(NS(=O)(=O)c3ccccc3)ccc2O1 | 1 | . | . | . | . | .
C[C@@H]1CN([C@H](C)CO)C(=O)c2cc(C#Cc3ccccc3F)cnc2O[C@@H]1CN(C)S(C)(=O)=O | . | 8 | . | . | . | .
C[C@H](CO)N1C[C@H](C)[C@@H](CN(C)Cc2ccc3c(c2)OCO3)Oc2ccc(NC(=O)CCCN(C)C)cc2CC1=O | 0 | -39 | . | . | . | .
C[C@H](CO)N1C[C@H](C)[C@@H](CN(C)Cc2ccccc2F)Oc2cc(C#CCN(C)C)ccc2S1(=O)=O | -4 | 105* | 105* | 67 | 55* | 104*
CO[C@H]1CN(C)C(=O)c2cc(NC(C)=O)ccc2OC[C@@H](C)N(Cc2nccs2)C[C@@H]1C | -2 | -92 | . | . | . | .
COc1cccc(-c2ccc3c(c2)[C@H]2[C@H](CCN2S(=O)(=O)c2ccc(F)cc2)[C@@H](CO)N3C)c1 | 3 | 88 | . | . | . | .
CN1c2ccc(-c3ccc(C#N)cc3)cc2[C@@H]2[C@@H](CCN2C(=O)CC2CC2)[C@@H]1CO | 6 | ? | 100* | ? | 47* | 80*
COc1cccc(-c2ccc3c(c2)O[C@@H](CN(C)Cc2cncnc2)[C@H](C)CN([C@@H](C)CO)S3(=O)=O)c1 | 1 | 51 | . | . | . | .
